From PMC5540273 (PLoS ONE, 2017)

Key:
Details in all cases: concentration: 1 μM,replicates: in singlicate; n = 1
[1] = tested on: T1, HASPIN
T1 construct: gene GSG2

[2] = tested on: HCK
[3] = tested on: HIPK1
[4] = tested on: HIPK2
[5] = tested on: HIPK3
[6] = tested on: HIPK4
[7] = tested on: HPK1
[8] = tested on: HUNK
[9] = tested on: ICK
[10] = tested on: IGF1R
[11] = tested on: T2, IKK-alpha
T2 construct: gene CHUK

[12] = tested on: T3, IKK-beta
T3 construct: gene IKBKB

[13] = tested on: T4, IKK-epsilon
T4 construct: gene IKBKE

[14] = tested on: INSRR
[15] = tested on: INSR
[16] = tested on: IRAK1
[17] = tested on: IRAK3
[18] = tested on: IRAK4
[19] = tested on: ITK
[20] = tested on: JAK1(JH1domain-catalytic)
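Note: KINOMEscan kinase panel screen.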

Row | Structure (SMILES) | %Inh [1] [%] | %Inh [2] [%] | %Inh [3] [%] | %Inh [4] [%] | %Inh [5] [%] | %Inh [6] [%] | %Inh [7] [%] | %Inh [8] [%] | %Inh [9] [%] | %Inh [10] [%] | %Inh [11] [%] | %Inh [12] [%] | %Inh [13] [%] | %Inh [14] [%] | %Inh [15] [%] | %Inh [16] [%] | %Inh [17] [%] | %Inh [18] [%] | %Inh [19] [%] | %Inh [20] [%]
1 | CCN(CC)CCCCNc1ncc2cc(-c3c(Cl)cccc3Cl)c(NC(=O)NC(C)(C)C)nc2n1 | 0 | 97.6 | 16 | 7 | 23 | 64 | 72 | 10 | 0 | 0 | 30 | 5 | 0 | 0 | 0 | 16 | 0 | 0 | 0 | 0
2 | Cc1cc2cn[nH]c2cc1-c1cccc2c(N)c(C(N)=O)nnc12 | 0 | 73 | 29 | 50 | 25 | 0 | 11 | 0 | 44 | 0 | 22 | 43 | 0 | 11 | 0 | 27 | 1 | 34 | – | 4
3 | C[C@@H]1CCN(C(=O)CC#N)C[C@@H]1N(C)c1ncnc2[nH]ccc12 | 6 | 17 | 4 | 0 | 0 | 9 | 0 | 0 | 0 | 0 | 0 | 0 | 4 | 0 | 0 | 0 | 0 | 0 | 0 | –
4 | CC(C)Nc1cc(-c2ccc3c(N)n[nH]c3c2)nc(N)n1 [GSK2221681] | 48 | 0 | 10 | 0 | 3 | 23 | 33 | 0 | 7 | 2 | 19 | 19 | 32 | 2 | 2 | 0 | 0 | 0 | 13 | 0
5 | O=C(NCCNc1ccnc(NCc2ccc(F)cc2)n1)c1cc2ccccc2s1 [GSK1379944] | 0 | 0 | 0 | 0 | 75 | 0 | 52 | 19 | 0 | 70 | 0 | 83 | 26 | 0 | 2 | 83 | 17 | 18 | 17 | 0
6 | C=CC(=O)Nc1cc2c(Nc3ccc(F)c(Cl)c3)ncnc2cc1OCCCN1CCOCC1 [GW781483] | 6 | 32 | 21 | 40 | 0 | 9 | 14 | 0 | 21 | 0 | 0 | 0 | 0 | 0 | 0 | 74 | 2 | 28 | 35 | 0
7 | Cc1ccc2c(-c3ccncc3)c(-c3ccc(F)cc3)nn2c1.Cl [GW461484] | 19 | 0 | 0 | 0 | 1 | 0 | 0 | 12 | 0 | 16 | 9 | 0 | 34 | 0 | 6 | 0 | 0 | 0 | 0 | 11
8 | CNC(=O)c1ccccc1Sc1ccc2c(/C=C/c3ccccn3)n[nH]c2c1 | 0 | 8 | 24 | 7 | 6 | 17 | 46 | 0 | 0 | 4 | – | 16 | 5 | 57 | 6 | 0 | 16 | 0 | 0 | 0
9 | Cl.Cl.Nc1nc(-c2ccc3c(N)n[nH]c3c2)cc(N2CCCC(NC(=O)c3ccccc3)C2)n1 (centres unmarked) [GSK2286775] | 0 | 0 | 0 | 0 | 21 | 0 | 39 | 0 | 22 | 0 | 11 | 24 | 80 | 0 | 27 | 15 | 0 | 20 | 9 | 10
10 | Cc1ccc(-n2nc(C(C)(C)C)cc2NC(=O)Nc2ccc(OCCN3CCOCC3)c3ccccc23)cc1 [GW839464] | 24 | 23 | 31 | 0 | 0 | 2 | 0 | 3 | 0 | 6 | 29 | 0 | 0 | 0 | 0 | 0 | 27 | 0 | 18 | 0
11 | CN(C)CC(O)COc1ccc(Nc2nccc(-c3cnn4nc(N5CCOCC5)ccc34)n2)cc1 (centres unmarked) [GW767488] | 87 | 0 | 99.5 | 100 | 99.6 | 87 | 8 | 0 | 94.1 | 0 | 96 | 93.8 | 58 | 0 | 13 | 99.9 | 82 | 37 | 36 | 0
12 | CC(C)N1C(=O)Cc2cc(Nc3ncc(C(F)(F)F)c(NCc4cccc(S(C)(=O)=O)c4)n3)ccc21 | 0 | 0 | 15 | 40 | 11 | 3 | 41 | 0 | 26 | 29 | 20 | 26 | 70 | 15 | 44 | 37 | 7 | 9 | 8 | 48
13 | Nc1nc(Nc2ccccc2)cc(-c2ccc3c(N)n[nH]c3c2)n1 [GSK2225749] | 53 | 12 | 4 | 15 | 12 | 41 | 2 | 0 | 4 | 0 | 27 | 18 | 17 | 6 | 0 | 0 | 0 | 4 | 0 | 0
14 | O=C(NCCCN1CCOC1=O)c1cnc(NCc2cc(Cl)ccc2Cl)nc1NC1CCCC1 | 0 | 1 | 43 | 15 | 23 | 0 | 29 | 5 | 0 | 0 | 0 | 16 | 13 | 9 | 0 | 23 | 0 | 6 | 18 | 0
15 | Cl.Oc1cc(-c2nc(-c3ccccc3)[nH]c2-c2ccncc2)ccc1Cl [SB-386023] | 26 | 69 | 31 | 44 | 6 | 7 | 17 | 0 | 22 | 0 | 0 | 8 | 0 | 0 | 3 | 0 | 0 | 0 | 10 | 0
16 | C[C@H]1Oc2cc(cnc2N)-c2c(nn(C)c2C#N)CN(C)C(=O)c2ccc(F)cc21 | 0 | 44 | 45 | 0 | 0 | 16 | 17 | 19 | 0 | 17 | 0 | 0 | 0 | 13 | 0 | 2 | 13 | 0 | 10 | 10
17 | Cc1n[nH]c2ccc(-c3cc(OC[C@@H](N)Cc4ccccc4)cnc3-c3ccoc3)cc12.O=C(O)C(F)(F)F.O=C(O)C(F)(F)F [GSK507358] | 86 | 0 | 9 | 11 | 28 | 11 | 77 | 9 | 0 | 17 | 0 | 0 | 22 | 0 | 0 | 20 | 0 | 4 | 9 | 0
18 | NC(=O)c1cc(-c2ccccc2)cc2c(C3CCNCC3)c[nH]c12 [GSK301362] | 63 | 0 | 9 | 0 | 16 | 0 | 77 | 0 | 14 | 0 | 54 | 98 | 20 | 2 | 0 | 35 | 19 | 28 | 19 | 18
19 | Cl.Cl.NC[C@H](CC1CCCCC1)NC(=O)c1cc(Br)c(-c2ccnc3[nH]ccc23)s1 [GSK1581427] | 68 | 0 | 84 | 74 | 94.3 | 93.7 | 67 | 0 | 24 | 0 | 27 | 45 | 0 | 0 | 0 | 38 | 0 | 25 | 12 | 22
